Only some compounds are listed: those with a hit (about 8.5% of all), similar ones and a draw of the others.
KDM4E inh = qHTS Assay for Inhibitors of Human Jumonji Domain Containing 2E (JMJD2E). Lysine-specific demethylase 4E (Homo sapiens), B2RXH2. JMJD2E catalytic domain, FDH-coupled NADH fluorescence (FDH is formaldehyde dehydrogenase). Potency, µM (titrated, usually from 57.1 µM), most hits filed as inhibitors. hit rate 1.6% among 230,000; active = well fitted inhibition curve with a large enough effect, not every such curve was filed as active; inconclusive = small, poorly fitted or top-dose-only effect, or another doubt; inactive = no such curve, though single readings can be large or run the other way; also: nearly all actives have a fitted effect of over 50% in size
Target sequence (B2RXH2 1-337 limits assumed): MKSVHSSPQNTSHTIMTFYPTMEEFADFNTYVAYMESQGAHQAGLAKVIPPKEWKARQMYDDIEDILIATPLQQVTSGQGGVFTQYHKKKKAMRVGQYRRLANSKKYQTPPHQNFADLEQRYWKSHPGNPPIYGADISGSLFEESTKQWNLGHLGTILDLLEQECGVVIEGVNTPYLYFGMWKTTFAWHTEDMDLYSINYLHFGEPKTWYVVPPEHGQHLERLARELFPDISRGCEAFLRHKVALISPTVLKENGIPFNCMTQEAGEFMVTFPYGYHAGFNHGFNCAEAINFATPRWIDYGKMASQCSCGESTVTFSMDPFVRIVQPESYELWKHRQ
FBPA coupling cs = qHTS Assay for Inhibitors of Fructose-1,6-bisphosphate Aldolase from Giardia Lamblia: Coupling assay counterscreen; coupling enzyme system counterscreen, AmpLite Red fluorescence; AID 2472, 2010; activity change, negative = inhibition, % at 58.2 µM, hits read low; hit rate 0.67% among 290,000; in the data active = activity change below about -30%
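Final compound at 57.5 uM, incubated 10 min at RT with coupling enzyme reagent (glyceraldehyde-3-phosphate), then 20 min with substrate and AmpLite Red detection. Fluorescence read at 525/598 nm; tests interference with the coupling assay, not aldolase inhibition.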
Sfp inh = qHTS Assay for Inhibitors of Bacillus subtilis Sfp phosphopantetheinyl transferase (PPTase). hit rate 3.5% among 310,000. AID 1490, 2009. 4'-phosphopantetheinyl transferase ffp (Bacillus subtilis), Q9F4F7. Potency, µM, most hits filed as inhibitors. Biochemical Sfp PPTase activity, qHTS;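 also: the enzyme is Sfp with the accession as filed and its product quenches rhodamine fluorescence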
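With Hepes-Na pH 7.6 buffer containing 10 mM MgCl2, Sfp (15 nM) modified BHQ-2-YbbR (12.5 uM) using rhodamine-CoA (5 uM). Two reads 30 minutes apart at 525/598 nm yielded each well's rate.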
RGS12 GoLoco inh = qHTS Assay for Inhibitors of RGS12 GoLoco Motif Activity (Red Fluorophore); Guanine nucleotide-binding protein G(i) subunit alpha-1 (Homo sapiens), P63096; Gai1:RGS12 GoLoco peptide FP, rhodamine, 10 min; Potency, µM (top dose mostly 61.6 µM), usual class: inhibitors; hit rate 0.44% among 230,000; AID 880, 2007; active = well fitted inhibition curve with a large enough effect, not every such curve was filed as active; inactive = no such curve, though single readings can be large or run the other way; also: nearly all actives have a fitted effect of over 30% in size
Target sequence (P63096 whole entry, looked up): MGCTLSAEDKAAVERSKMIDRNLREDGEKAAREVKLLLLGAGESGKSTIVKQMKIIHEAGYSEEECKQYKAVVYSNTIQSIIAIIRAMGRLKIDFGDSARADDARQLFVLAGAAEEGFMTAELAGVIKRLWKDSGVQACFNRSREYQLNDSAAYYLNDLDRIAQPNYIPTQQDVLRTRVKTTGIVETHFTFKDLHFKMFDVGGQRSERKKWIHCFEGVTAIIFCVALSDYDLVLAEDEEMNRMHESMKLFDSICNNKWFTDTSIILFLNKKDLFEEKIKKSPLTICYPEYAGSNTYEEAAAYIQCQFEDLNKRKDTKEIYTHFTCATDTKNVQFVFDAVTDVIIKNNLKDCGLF
NPSR antag = qHTS Assay for Antagonists of the Neuropeptide S Receptor: cAMP Signal Transduction; Q6W5P4; CHO-NPSR cells, cAMP TR-FRET, antagonist mode; Potency, µM (highest dose often 38.3 µM), actives largely listed as inhibitors; hit rate 1% among 220,000; also: nearly all actives have a fitted effect of over 50% in size
ALDH1A1 block = qHTS Assay for Inhibitors of Aldehyde Dehydrogenase 1 (ALDH1A1). Potency, µM (top dose mostly 75.3 µM), hits mostly inhibitors. hit rate 7.3% among 220,000. Purified ALDH1A1, NADH fluorescence, propionaldehyde substrate. Aldehyde dehydrogenase 1A1 (Homo sapiens), P00352; active = well fitted inhibition curve with a large enough effect, not every such curve was filed as active; inconclusive = small, poorly fitted or top-dose-only effect, or another doubt; inactive = no such curve, though single readings can be large or run the other way
Hits are given with their value; – = inactive; ? = inconclusive; · = no result given; ! = not active in a repeat; [ ] = another dose, or the depositor's remark. Unless noted, calls follow the shape of the dose curve; as a rule, active = well fitted curve in the direction sought with a large enough effect; inconclusive = small, poorly fitted or top-dose-only effect, or another doubt; inactive = no such curve, though single readings can be large; an effect the other way counts as inactive or inconclusive.

SMILES	KDM4E inh	FBPA coupling cs	Sfp inh	RGS12 GoLoco inh	NPSR antag	ALDH1A1 block
CCOC(=O)CSC1=C(C#N)C(c2ccc(F)cc2)C(C(C)=O)=C(C)N1 (configuration not stated)	?	-39	?	–	?	22µM
CCCN1CCCc2cc(CN)ccc21	?	-52	?	·	–	?
CCc1ccc(-n2ccc(=O)c(C(=O)O)n2)cc1	·	–	–	·	·	·
CC(C)C(C(=O)O)N1C(=O)/C(=C/c2ccc(Br)cc2)SC1=S (configuration not stated)	·	–	?	·	·	·
CCCc1nc2c(=O)n(C)c(=O)nc-2n(C)n1	?	-74	–	–	7.9µM	–
CCOc1ccc(C(C)=O)cc1COC(=O)c1cccnc1SC	–	–	–	–	–	25µM
COCc1nnc(NC(=O)CSCc2ccccc2)s1	–	·	–	–	–	18µM
O=C(O)c1cc2ccccc2c(Cc2cc3ccccc3c(C(=O)O)c2O)c1O (tested in a mixture with another compound)	–	–	–	–	·	?
CCN1CCN(C(c2ccccc2)c2nnnn2Cc2ccc3c(c2)OCO3)CC1 (configuration not stated)	–	–	–	–	–	–
COc1ccc(N2C(S)=C(C#N)C(=O)NC2c2ccco2)cc1 (configuration not stated)	–	–	28.2µM	–	–	?
COC(=O)c1c(NS(C)(=O)=O)sc2c1CCCC2	–	–	18µM	–	–	?
COCc1cc(C)nc(N2CCCCC2)c1C#N	–	–	–	–	–	–
C/C(=N\NC(=O)c1nc2ccccn2c1C)c1cc2ccccc2o1	?	–	–	–	–	–
CC(C)Cn1c(N)c(C(=O)COC(=O)c2ccccc2F)c(=O)n(C)c1=O	–	–	–	–	–	–
COc1ccc(/C=C2\SC(N3CCc4ccccc4C3)=NC2=O)cc1	–	–	–	–	–	?
COc1cc(OC)c(/C=N/N2CCN(c3ccccc3OC)CC2)c(OC)c1	·	–	–	·	·	·
CCCOc1ccc(N2C(=O)CC(SC(=N)N3N=C(c4ccccc4)CC3c3ccccc3)C2=O)cc1 (configuration not stated)	?	–	–	–	–	?
CCOC(=O)N1CCN(S(=O)(=O)c2ccc(C(=O)NNc3nc4cc(C)cc(C)c4s3)cc2)CC1	25µM	–	–	–	–	–
O=C(NC1CCCc2ccccc21)C12CC3CC(CC(O)(C3)C1)C2 (configuration not stated)	?	–	–	–	–	–
O=c1c2ccccc2nc(N/N=C/c2ccc(O)cc2)n1O	?	–	35µM	–	–	10µM
CCOc1ccc(N2C(=O)CC(NCCc3c[nH]c4ccccc34)C2=O)cc1 (configuration not stated)	–	–	–	–	–	11µM
CCOc1cc(C2C(C(=O)c3ccco3)=C(O)C(=O)N2CC2CCCO2)ccc1O (configuration not stated)	·	–	–	·	·	·
CCc1oc2ccccc2c1C(=O)c1cc(I)c(O)c(I)c1	·	·	40µM	–	·	·
CC(C)(C)c1ccc(CN2N=Nc3ccccc3S2(=O)=O)cc1	–	-48.7	2.82µM	–	10µM	22.4µM
Cc1ccc(/C(O)=C2/C(=O)C(=O)N(CCCn3ccnc3)C2c2ccccn2)cc1 (configuration not stated)	–	–	–	–	–	–
SMILES	KDM4E inh	FBPA coupling cs	Sfp inh	RGS12 GoLoco inh	NPSR antag	ALDH1A1 block
Cc1nn(S(=O)(=O)c2ccc(Br)cc2)c(C)c1S(=O)(=O)N1CCOCC1	·	·	–	·	·	·
CC1=NN(c2ccccc2)C(=O)C1/C=C1\NC(=S)NC1=O (configuration not stated)	?	–	–	–	–	13µM
CC1CCN(c2nc3ccc(C(=O)N4CCN(Cc5ccccc5)CC4)cc3s2)CC1	–	–	–	–	–	20µM
NC(=O)C1CCCN(C(=S)NCc2ccc3c(c2)OCO3)C1 (configuration not stated)	–	–	–	–	–	25.1µM
Cc1nc2ccccn2c1C(=O)N/N=C/c1cc(C)n(-c2ccc(Br)cc2)c1C	?	–	–	–	–	?
N#C/C(=C\c1ccc(O)c(O)c1)C(=O)c1ccc(O)c(O)c1	2.51µM	·	·	–	–	?
COc1ccc(CCNC(=O)CCC2COc3ccccc3O2)cc1OC (configuration not stated)	–	–	–	–	–	13µM
C/C(=N\NC(=O)c1cc([N+](=O)[O-])cc([N+](=O)[O-])c1)c1ccco1	–	–	35µM	–	–	–
C=CCNc1nnc(SC2CC(=O)N(c3ccc(OCCC)cc3)C2=O)s1 (configuration not stated)	–	–	50µM	–	–	0.56µM
CCN(CC)C(=O)/C=C/c1ccc(OC)c(S(=O)(=O)N2CCCCC2)c1	–	–	–	–	–	–
c1ccc(CNc2nc(-c3cccnc3)cs2)cc1	–	–	35.5µM	–	–	?
Cc1nn(CCc2n[nH]c(=S)n2C2CCCCC2)c(C)c1Br	–	–	–	–	–	20µM
O=C(CCc1ccccc1)NNC(=S)NC(=O)c1ccccc1	–	–	?	–	–	18µM
O=C(NCc1ccco1)/C(=C\c1ccco1)NC(=O)c1ccc(Br)o1	–	–	89.1µM	–	–	28.2µM
CC(=O)C1(O)Cc2c(O)c3c(c(O)c2C(OC2CC(N)C(O)C(C)O2)C1)C(=O)c1c(O)cccc1C3=O (configuration not stated)	·	·	–	·	·	·
CCOC(=O)c1ccc(N2CCCCC2)c(NS(=O)(=O)c2ccc(C)cc2)c1	–	–	–	–	–	·
COc1ccc(Nc2nc(Nc3ccc(OC)cc3)nc(-n3[nH]c(=O)c(C)c3C)n2)cc1	–	–	–	–	–	25µM
CCN1CCN(Cc2ccc(NC(=O)c3ccc(C)c(NC(=O)c4cccc(-c5cn[nH]c(=O)c5)c4)c3)cc2C(F)(F)F)CC1	·	–	–	·	·	·
COc1ccc(C2NC(=O)CCC2[N+](=O)[O-])c(OC)c1OC (configuration not stated)	·	–	–	·	·	·
NC(N)=Nc1nc2ccc([N+](=O)[O-])cc2[nH]1	–	–	–	0.35µM!	–	–[13.5 µM]
C[C@@H]1CC[C@H]2[C@H](C)C3[C@H](C[C@H]4[C@@H]5CC=C6C[C@@H](O)CC[C@@]6(C)[C@@H]5C[C@@H](O)[C@]34C)N2C1 (some centres not stated)	·	·	·	–[14.2 µM]	·	–[13.5 µM]
CCOC(=O)C1(Cc2ccc(OC)cc2)CCN(C(=O)c2cc(C)nn2C)CC1	·	·	–	·	·	·
COc1ccc(O[C@H]2C=C[C@@H](c3ccccc3)O[C@H]2COC(=O)NCc2cccc3ccccc23)cc1	·	–	–	·	·	–[13.5 µM]
